Results filed as inconclusive are left out. The source made the active and inactive calls. Calls follow the shape of the dose curve; as a rule, active = well fitted curve in the direction sought with a large enough effect; inconclusive = small, poorly fitted or top-dose-only effect, or another doubt; inactive = no such curve, though single readings can be large; an effect the other way counts as inactive or inconclusive.
Legend:
[1] = qHTS of pediatric cancer cell lines to identify multiple opportunities for drug repurposing: Primary screen for LAN-5 cells (AID 1347100); also: potency is read from the fitted curve at half-maximal effect
Procedure, shortened: (§1)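 Cells (500-1,000/well) rested 5 h, then received compounds for 48 h; metabolically active cells were measured by CellTiter-Glo luminescence. Final concentrations spanned up to 46 µM (MIPE, 11-point) or 0.59 nM-46 µM (NPC, 8-point) in primary screens, 11-point in follow-ups.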

[2] = qHTS of pediatric cancer cell lines to identify multiple opportunities for drug repurposing: Primary screen for BT-12 cells (AID 1347101); also: nearly all actives have a fitted effect of over 25% in size; also: potency is read from the fitted curve at half-maximal effect
Procedure, shortened: as §1

[3] = qHTS of pediatric cancer cell lines to identify multiple opportunities for drug repurposing: Primary screen for OHS-50 cells (AID 1347103); also: nearly all actives have a fitted effect of over 40% in size; also: potency is read from the fitted curve at half-maximal effect
Procedure, shortened: as §1

[4] = qHTS of pediatric cancer cell lines to identify multiple opportunities for drug repurposing: Primary screen for RD cells (AID 1347104); also: nearly all actives have a fitted effect of over 55% in size; also: potency is read from the fitted curve at half-maximal effect
Procedure, shortened: (§2)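 Quantitative HTS format: each compound titrated (MIPE 11 points from 0.78 nM, NPC 8 points from 0.59 nM) onto cells plated 5 hours earlier. After 48 h at 37 degrees C, CellTiter-Glo luminescence was recorded.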

[5] = qHTS of pediatric cancer cell lines to identify multiple opportunities for drug repurposing: Primary screen for Rh30 cells (AID 1347107); also: nearly all actives have a fitted effect of over 75% in size; also: potency is read from the fitted curve at half-maximal effect
Procedure, shortened: as §1

[6] = qHTS of pediatric cancer cell lines to identify multiple opportunities for drug repurposing: Confirmatory screen for NB1643 cells (AID 1347109); also: nearly all actives have a fitted effect of over 45% in size; also: potency is read from the fitted curve at half-maximal effect
Procedure, shortened: as §1

[7] = qHTS of pediatric cancer cell lines to identify multiple opportunities for drug repurposing: Confirmatory screen for A673 cells (AID 1347110);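 also: cells exposed to compound for 48 h before the viability read; nearly all actives have a fitted effect of over 65% in size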; also: potency is read from the fitted curve at half-maximal effect
Procedure, shortened: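 A673 cells seeded at 500-1,000 cells/well, rested 5 h, then dosed; primary MIPE 11-point (0.78 nM to 46 µM), NPC (0.59 nM to 46 µM); confirmatory 11-point. CellTiter-Glo luminescence after 48 h.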

[8] = qHTS of pediatric cancer cell lines to identify multiple opportunities for drug repurposing: Confirmatory screen for SK-N-MC cells (AID 1347111);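 also: cells exposed to compound for 48 h before the readout; nearly all actives have a fitted effect of over 70% in size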; also: potency is read from the fitted curve at half-maximal effect
Procedure, shortened: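 Seed 500-1,000 cells/well; rest 5 h at 37 degrees C. Pin-transfer compounds, 11-point titration. Incubate 48 h. Add CellTiter-Glo, 15 min RT, read luminescence.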

[9] = qHTS of pediatric cancer cell lines to identify multiple opportunities for drug repurposing: Confirmatory screen for LAN-5 cells (AID 1347113); also: nearly all actives have a fitted effect of over 65% in size; also: potency is read from the fitted curve at half-maximal effect
Procedure, shortened: as §1

[10] = qHTS of pediatric cancer cell lines to identify multiple opportunities for drug repurposing: Confirmatory screen for DAOY cells (AID 1347114); also: nearly all actives have a fitted effect of over 65% in size; also: potency is read from the fitted curve at half-maximal effect
Procedure, shortened: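 Viability measured as metabolically active cells via CellTiter-Glo luminescence following 48 hours of compound exposure, 11-point dilutions in confirmatory testing. 500-1,000 cells/well plated 5 hours before dosing; controls were DMSO and 2.3 µM bortezomib.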

[11] = qHTS of pediatric cancer cell lines to identify multiple opportunities for drug repurposing: Confirmatory screen for BT-37 cells (AID 1347117); also: nearly all actives have a fitted effect of over 55% in size; also: potency is read from the fitted curve at half-maximal effect
Procedure, shortened: as §1

[12] = qHTS of pediatric cancer cell lines to identify multiple opportunities for drug repurposing: Confirmatory screen for TC32 cells (AID 1347118);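 also: cells exposed to compound for 48 h before the read; nearly all actives have a fitted effect of over 65% in size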; also: potency is read from the fitted curve at half-maximal effect
Procedure, shortened: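 qHTS, TC32, 48 h drug treatment, CellTiter-Glo luminescence as a proxy for metabolically active cells; primary top concentration 46 µM (MIPE 11-pt, NPC 8-pt); confirmatory 11-pt.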

[13] = qHTS of pediatric cancer cell lines to identify multiple opportunities for drug repurposing: Confirmatory screen for MG 63 (6-TG R) cells (AID 1347119); also: nearly all actives have a fitted effect of over 55% in size; also: potency is read from the fitted curve at half-maximal effect
Procedure, shortened: as §1

[14] = qHTS of pediatric cancer cell lines to identify multiple opportunities for drug repurposing: Confirmatory screen for control Hh wild type fibroblast cells (AID 1347121); also: nearly all actives have a fitted effect of over 70% in size
Procedure, shortened: as §1

[15] = qHTS of pediatric cancer cell lines to identify multiple opportunities for drug repurposing: Primary screen for control Hh wild type fibroblast cells (AID 1347106);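 also: series mostly up to about 46 µM; a drop in luminescence marks cytotoxicity and a rise apparent proliferation; nearly all actives have a fitted effect of over 55% in size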
Procedure, shortened: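 Cells (500-1,000/well) in growth media were settled 5 h at 37 degrees C, then given compounds for 48 h. Viability was read as CellTiter-Glo luminescence. Primary runs used MIPE at 11 points (0.78 nM-46 µM) and NPC at 8 points (0.59 nM-46 µM); follow-ups used 11 points.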

[16] = qHTS of pediatric cancer cell lines to identify multiple opportunities for drug repurposing: Primary screen for Rh41 cells (AID 1347108); also: nearly all actives have a fitted effect of over 70% in size; also: potency is read from the fitted curve at half-maximal effect
Procedure, shortened: as §2

[17] = qHTS of pediatric cancer cell lines to identify multiple opportunities for drug repurposing: Confirmatory screen for NB-EBc1 cells (AID 1347115);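 also: cells exposed to compound for 48 h before the viability read; nearly all actives have a fitted effect of over 45% in size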; also: potency is read from the fitted curve at half-maximal effect
Procedure, shortened: as §1

[18] = qHTS of pediatric cancer cell lines to identify multiple opportunities for drug repurposing: Primary screen for MG 63 (6-TG R) cells (AID 1347105); also: nearly all actives have a fitted effect of over 50% in size; also: potency is read from the fitted curve at half-maximal effect
Procedure, shortened: as §2

[19] = qHTS of pediatric cancer cell lines to identify multiple opportunities for drug repurposing: Primary screen for Rh18 cells (AID 1347102); also: nearly all actives have a fitted effect of over 65% in size; also: potency is read from the fitted curve at half-maximal effect
Procedure, shortened: as §1

[20] = qHTS of pediatric cancer cell lines to identify multiple opportunities for drug repurposing: Confirmatory screen for BT-12 cells (AID 1347112); also: nearly all actives have a fitted effect of over 55% in size
Procedure, shortened: as §1

Measured: Potency

CC[C@]1(O)C[C@H]2CN(CCC3=c4ccccc4=N[C]3[C@@](C(=O)OC)(c3cc4c(cc3OC)N(C)[C@H]3[C@@](O)(C(N)=O)[C@H](O)[C@]5(CC)C=CCN6CC[C@]43[C@@H]65)C2)C1
inactive: [5] | [14]
active: [1] 0.0166 µM | [2] 0.122 µM | [3] 0.0685 µM | [4] 0.0332 µM | [6] 0.104 µM | [7] 0.0585 µM | [8] 0.117 µM | [9] 0.147 µM | [10] 0.261 µM | [11] 0.0737 µM | [12] 0.104 µM | [13] 0.261 µM

C[C@@H]1C[C@H]2[C@@H]3CCC4=CC(=O)C=C[C@]4(C)[C@@]3(F)[C@@H](O)C[C@]2(C)[C@@]1(O)C(=O)CO
not listed: [8] | [12] | [18] | [19] | [20]
inactive: all other assays above

CC(C)(C)c1[nH]cnc1C=c1[nH]c(=O)c(=Cc2ccccc2)[nH]c1=O
inactive: [15]
active: [1] 0.001 µM | [2] 0.0111 µM | [3] 35.2 µM | [4] 34 µM | [6] 0.0114 µM | [7] 0.032 µM | [8] 0.0101 µM | [9] 0.0114 µM | [10] 0.018 µM | [17] 0.018 µM | [11] 0.0143 µM | [12] 0.0101 µM

O=c1[nH]c(=O)n([C@H]2C[C@@H](O)[C@@H](CO)O2)cc1C(F)(F)F
active: [1] 3.32 µM | [2] 10.9 µM | [3] 17.2 µM
inactive: [18] | [15] | [5] | [16]

COc1cc2nc(-c3cc(F)ccc3O)nc(N[C@@H]3CNC[C@@H]3C(C)(C)O)c2cc1OC
inactive: [15]
active: [1] 13.2 µM | [2] 27.3 µM | [3] 10.9 µM | [16] 23.5 µM

CC1(C)OC2CC3C4CC(F)C5=CC(=O)C=CC5(C)C4C(O)CC3(C)[C@]2(C(=O)CO)O1 (some centres not stated)
not listed: [4] | [19] | [20]
inactive: all other assays above

Cn1c(=O)c(-c2c(Cl)cccc2Cl)cc2cnc(Nc3cccc(C(=O)O)c3)nc21
inactive: [1] | [2] | [4] | [15] | [5] | [16]

CN[C@@H](C)[C@H]1[C@H](O)C[C@@]2(C)[C@@H]3CC[C@H]4C(C)(C)[C@@H](NC)CC[C@@]45C[C@@]35CC[C@]12C
inactive: [1] | [2] | [18] | [15] | [5] | [16]

CC1C(=O)OC2C(O)C34C5CC(C(C)(C)C)C36C(OC(=O)C6O)OC4(C(=O)O5)C12O (configuration not stated)
active: [1] 20.9 µM | [7] 18.5 µM
not listed: [2] | [4] | [14]
inactive: all other assays above

O=C(c1ccc(C=Cc2n[nH]c3ccccc23)cc1)N1CCNCC1
inactive: [19] | [15]
active: [1] 0.833 µM | [3] 2.17 µM

O=c1[nH]c(=O)n([C@H]2C[C@@H](O)[C@@H](CO)O2)cc1I
inactive: [1] | [19] | [3] | [4] | [18] | [15] | [5] | [16]

COc1cc(Nc2nc3ccccc3nc2NS(=O)(=O)c2ccc(NC(=O)c3ccc(C)c(OC)c3)cc2)cc(OC)c1
inactive: [1] | [19]

OCCn1cc(-c2ccc3c(c2)CCC3=NO)c(-c2ccncc2)n1
not listed: [2] | [4] | [5] | [7] | [8] | [9] | [15]
inactive: all other assays above

C[C@H]1COC2=C1C(=O)C(=O)c1c2ccc2c1CCCC2(C)C
inactive: [1] | [19] | [3] | [4] | [18] | [15] | [5]

C=C1c2cccc(O)c2C(O)=C2C(=O)[C@@]3(O)C(O)=C(C(N)=O)C(=O)[C@@H](N(C)C)[C@@H]3[C@@H](O)[C@H]12
inactive: [19] | [3] | [18] | [15]
active: [1] 13.2 µM

CC(C)Oc1cc(Nc2nc(N[C@@H](C)c3ccc(F)cn3)ncc2Cl)[nH]n1
inactive: [15]
active: [1] 2.35 µM | [19] 5.26 µM | [3] 21.7 µM | [4] 13.2 µM | [18] 5.9 µM | [5] 8.33 µM | [16] 5.26 µM

Source: PubChem BioAssay (NCATS)
